A549 tox-1 – A549 cytotoxicity, counter-screen for Nrf2 inhibitors | Potency, µM (top dose mostly 46 µM), without a hit: at the top dose activity change, negative = cytotoxicity, hits mostly inhibitors | 0.16% of 390,000 active | A549 ARE-Fluc cells, CellTiter-Fluor viability, 18-24 h; note: potency is the fitted concentration of half-maximal effect
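A549 ARE_Fluc cells in 5% FBS OPTI-MEM were exposed to compounds in concentration-response for 18-24 h at 37 deg C. Viability was read by CellTiter-Fluor fluorescence (Ex 405/Em 525) after 30 min, before the luciferase read.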
KB-3-1 tox – KB-3-1 parental cell cytotoxicity; Potency, µM (series often up to 46.1 µM), actives largely listed as cytotoxic; 1.4% of 400,000 active; AID 1347075; KB-3-1 viability, CellTiter-Glo ATP luminescence, 72 h; note: potency is the fitted concentration of half-maximal effect; nearly all actives have a fitted effect of over 60% in size
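Cytotoxicity measured as CellTiter-Glo luminescence after 72 h at 37 C. Compound titrations were pinned onto drug-naive KB-3-1 parental adenocarcinoma cells grown in DMEM with 10% FBS, and normalized data fitted to concentration-response curves.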
PI4K2A inh – inhibitors of human PI4K2A; 0.13% of 420,000 active; Q9BTU6; purified PI4K2A, ADP-Glo luminescence, 1 h; stronger effect = lower value; AID 1346378; activity change, negative = inhibition, % at 76.9 µM; in the data active = activity change below about -50%; inconclusive = mostly about -30% to -49%;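 note: -100% = wells without enzyme as full effect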
Target sequence (Q9BTU6 whole entry, looked up): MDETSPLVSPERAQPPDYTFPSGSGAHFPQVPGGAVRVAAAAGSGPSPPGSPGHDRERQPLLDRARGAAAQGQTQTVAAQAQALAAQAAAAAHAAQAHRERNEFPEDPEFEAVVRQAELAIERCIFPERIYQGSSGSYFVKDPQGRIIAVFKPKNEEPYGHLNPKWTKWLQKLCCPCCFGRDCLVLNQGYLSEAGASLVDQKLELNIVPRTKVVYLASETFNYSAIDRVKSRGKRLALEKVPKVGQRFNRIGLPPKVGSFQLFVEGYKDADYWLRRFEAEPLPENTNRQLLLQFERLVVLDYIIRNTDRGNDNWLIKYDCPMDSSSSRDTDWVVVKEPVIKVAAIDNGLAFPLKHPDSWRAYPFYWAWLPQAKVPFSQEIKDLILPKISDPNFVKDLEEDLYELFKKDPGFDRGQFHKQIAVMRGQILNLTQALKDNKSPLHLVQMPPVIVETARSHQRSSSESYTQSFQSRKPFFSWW
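In this quantitative HTS, ADP production by PI4K2A was quantified luminescently after 1 h at ambient temperature; 100 microM adenosine served as plate-quality control.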
Giardia killer – Giardia lamblia killing; Giardia lamblia trophozoite viability; activity change, % at 7.66 µM, hits read low; 0.15% of 340,000 active; in the data active = activity change below about -80%; inconclusive = between about -30% and that limit;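 note: parasites exposed to compound for two days anaerobically before the ATP read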
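Viability, read as ATP luminescence: trophozoites at 100 cells/well, compound added, 48 hrs anaerobic at 37 deg C, then 15-30 min room-temperature development before reading.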
Nrf2 block – Nrf2 pathway inhibition; A549 ARE-Fluc reporter, luciferase luminescence, 18-24 h; Potency, µM (top dose mostly 46 µM), without a hit: top-dose activity change, negative = inhibition, hits mostly inhibitors; 2.1% of 360,000 active; AID 504444; note: potency is the fitted concentration of half-maximal effect; nearly all actives have a fitted effect of over 60% in size
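Concentration-response testing used A549 ARE_Fluc cells at 5000 cells/well. Following an 18-24 h compound incubation, viability was read by fluorescence (Ex 405/Em 525) and luciferase output by luminescence.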
KB-V1 MDR tox – KB-V1 MDR subline cytotoxicity; KB-V1 MDR cells viability, CellTiter-Glo, 72 h; Potency, µM (doses to about 46.1 µM), hits mostly cytotoxic; 3.4% of 400,000 active; note: potency is the fitted concentration of half-maximal effect; nearly all actives have a fitted effect of over 60% in size
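Readout: CellTiter-Glo luminescence, 10 min after addition. Cells: KB-V1 MDR subline, 72 h at 37 degrees C with compound. Analysis: corrected, normalized data fitted to concentration-effect curves.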
FLuc enzyme inh – counter-screen for Nrf2 inhibitors: firefly luciferase enzyme inhibition | purified firefly luciferase, luminescence inhibition | shares compounds with Nrf2 block | Potency, µM (series often up to 57.5 µM), without a hit: at the highest dose activity change, negative = inhibition, most hits filed as inhibitors | AID 720522 | 4% of 1,400 active; note: potency is the fitted concentration of half-maximal effect; nearly all actives have a fitted effect of over 65% in size
A549 tox-2 – counter-screen for Nrf2 inhibitors: cytotoxicity in A549 ARE cells. A549 ARE-Fluc cells, cytotoxicity counterscreen. 2% of 1,400 active. AID 720523. shares compounds with Nrf2 block. Potency, µM (doses to about 46.1 µM), for inactives: at the top dose activity change, negative = cytotoxicity, hits mostly inhibitors;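 note: potency is the fitted concentration of half-maximal effect; cells exposed to compounds for 18 to 24 hours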
Nrf2 ARE inh – reduces Nrf2 ARE reporter signal in A549 cells. shares compounds with Nrf2 block. Potency, µM (titrated, usually from 46.1 µM), for inactives: top-dose activity change, negative = inhibition, usual class: inhibitors. 74% of 1,400 active. A549 ARE-firefly luciferase reporter, luminescence; note: potency is the fitted concentration of half-maximal effect; nearly all actives have a fitted effect of over 65% in size
Active calls of the source: *; i = inactive; u = inconclusive; x = not tested or not shown; ! = not confirmed by another sample. Compounds with a hit are over-represented: about 5.7% of the library has one in this group of screens. Unless noted, calls come from the whole dose curve; as a rule, active = well fitted curve in the direction sought with a large enough effect; inconclusive = small, poorly fitted or top-dose-only effect, or another doubt; inactive = no such curve, though single readings can be large; an effect the other way counts as inactive or inconclusive. Unless noted, % is set by controls: 0 for no effect and ±100 for the full control effect.

SMILES	A549 tox-1	KB-3-1 tox	PI4K2A inh	Giardia killer	Nrf2 block	KB-V1 MDR tox	FLuc enzyme inh	A549 tox-2	others
Nc1ccc2ccccc2c1	-0.8%	i	5.3	-8.4	u	i	x	x
O=C(O)c1sccc1Oc1ccc(F)cc1[N+](=O)[O-]	-16.6%	i	-4.7	-6.0	23.1µM*	i	x	x
CC12CCC(O)CC1CCC1C2CCC2(C)C(C3=CC(=O)OC3)C(O)CC12O (stereo not given)	u	u	4.5	-18.9	1.84µM*	4.11µM*	1.1%	u
Cc1ccc(-n2nc(C)cc2NC(=O)COc2cc(C)cc3oc(=O)c4c(c23)CCC4)cc1	u	i	2.0	1.4	u	2.06µM*	x	x
CC1CC2CC(=O)CCC2(C)C2CCC3(C)C(O)CCC3C12 (stereo not given)	x	u	-3.5	x	x	5.8µM*	x	x
CCCOC(=O)Cc1ccc(OCC(=O)N(CC)CC)c(OC)c1	x	x	3.6	x	x	x	x	x
CN1CC[C@@]2(C)c3cc(OC(=O)Nc4ccccc4)ccc3N(C)[C@@H]12	x	x	3.3	x	x	x	x	x
C[C@]12CC[C@H](O)C[C@H]1CCC1C2CC[C@]2(C)[C@@H](c3ccc(=O)oc3)C[C@H]3O[C@]132 (stereo not given in full)	x	u	x	x	x	u	-1.8%	u	Nrf2 ARE inh=1.46µM*
O=C(O)c1ccccc1NS(=O)(=O)c1cccc(N=Nc2c(O)[nH]c(=S)[nH]c2=O)c1	u	i	-2.1	3.5	-13.3%	i	x	x
CC1CC(C)(O)CC(C(O)CC2CC(=O)NC(=O)C2)C1=O (stereo not given)	u	0.92µM*	2.7	u	0.581µM*	6.51µM*	x	x
COc1ccc(CC2C(=O)NC(C)C(=O)N(C)C3C(=O)N(C)C(Cc4ccc(O)c(c4)Oc4ccc(cc4)C3O)C(=O)NC(C)C(=O)NC(C)C(=O)N2C)cc1 (stereo not given)	u	0.164µM*	-0.3	21.1	1.3µM*	i	3.4%	u	Nrf2 ARE inh=0.411µM*
Cn1c(-c2ccccc2)c(P(=S)(c2ccccc2)c2ccccc2)c2ccccc21	-0.7%	x	x	x	12.7%	x	x	x
O=C(NCc1ccc(Cl)cc1)C1CCCN(C(=O)c2cnn(-c3ccc(F)cc3)c2-n2cccc2)C1 (stereo not given)	-10.7%	x	-0.6	x	u	x	x	x
COC1C(O)C(C)OC(OC2CCC3(C)C(CCC4C3C(O)CC3(C)C(C5=CC(=O)OC5)CCC43O)C2)C1O (stereo not given)	u	0.206µM*	-2.3	0.0	0.146µM*	0.184µM*	1.2%	u	Nrf2 ARE inh=0.116µM*
NC(=O)c1cn(C2OC(CO)C(O)C2O)c2ncnc(N)c12 (stereo not given)	u	0.0206µM*	-8.2	-13.9	0.461µM*	0.0073µM*!	2.0%	u	Nrf2 ARE inh=0.82µM*
C[n+]1c2cc(N)ccc2cc2ccc(N)cc21	u	10.3µM*	-0.4	u	1.46µM*	16.4µM*	-12.6%	86.2%	Nrf2 ARE inh=1.64µM*
COc1ccc(-c2cc(-c3ccccc3)[n+](C)c(-c3ccccc3)c2)cc1	u	3.26µM*	-1.2	6.8	u	i	x	x
Cc1ccc(NC(=O)c2cc(S(=O)(=O)N3CCOCC3)c(Cl)cc2Cl)cc1	1.3%	u	-2.0	x	u	u	x	x
COC(=O)C1=C(c2cc3ccccc3s2)C[C@@H]2CC[C@H]1N2C(=O)N1CCCCC1	0.2%	25.9µM*	0.6	1.5	u	u	x	x
CCOC(=O)C12C(=O)OCC1C2c1ccccc1 (stereo not given)	x	u	1.6	x	x	i	x	x
Cc1ccc(C)c(N2CCN(C(=O)C3CCCN(S(=O)(=O)c4cccc5nsnc45)C3)CC2)c1 (stereo not given)	-6.7%	i	-2.9	x	16.4µM*	i	x	x
CCCCC(=O)N/N=C/c1c(O)n(CC)c(=S)[nH]c1=O	-2.9%	i	-4.4	4.8	-7.1%	i	x	x
Cc1cccc(N2C(=O)NC(=O)/C(=C\c3cccn3-c3ccc(Cl)cc3)C2=O)c1	u	u	-50.2*	13.3	u	18.4µM*	x	x
CCOC(=O)[C@]12Cc3cc(Cl)ccc3[C@H]1N(C1CCCCC1)C(=O)c1cc(OC)ccc12	x	1.03µM*	17.4	x	x	5.8µM*	x	x
S=C(SSC(=S)N1CCCCC1)N1CCCCC1	x	x	0.8	x	x	x	x	x
SMILES	A549 tox-1	KB-3-1 tox	PI4K2A inh	Giardia killer	Nrf2 block	KB-V1 MDR tox	FLuc enzyme inh	A549 tox-2	others
CC12CC[C@H]3[C@@H](CCC4(O)C[C@H](O)CCC34/C=N/NC(=O)c3ccccc3[N+](=O)[O-])C1(O)CCC2C1=CC(=O)OC1 (stereo not given in full)	u	9.2µM*	-2.2	20.9	4.61µM*	u	0.4%	u	Nrf2 ARE inh=7.31µM*
O=C(Nc1ccc(OC(=O)N2CCCCC2)cc1)N1CCOCC1	-2.7%	i	1.6	13.1	9.2µM*	i	-9.7%	-5.4%	Nrf2 ARE inh=5.17µM*
Cc1ccc(CNC(=O)CCCn2c(=O)c3sccc3n(CC(=O)Nc3c(C)cccc3C)c2=O)cc1	-2.6%	x	-25.6	x	-19.9%	x	x	x
NNc1ccccc1	x	x	-2.1	x	x	x	x	x
CC1(C)c2[nH]c3ccccc3c2C[C@@H]2C(=O)N(Cc3ccccc3F)C(=O)N21	7.6%	u	-5.4	-3.7	0.3%	u	x	x
COC(=O)C1=C(c2ccc(-c3ccccc3)c(F)c2)C[C@@H]2CC[C@H]1N2C(=O)N1CCC(O)CC1	-1.3%	i	0.2	11.7	u	i	x	x
C=CCN1C[C@@H](C)N([C@H](c2ccc(C(=O)N(CC)CC)cc2)c2cccc(OC)c2)C[C@@H]1C	x	x	1.1	x	x	x	x	x
